RORg inh: qHTS for inhibitors of ROR gamma transcriptional activity; Nuclear receptor ROR-gamma (Mus musculus), P51450; Drosophila S2 Gal4-RORgamma UAS-luciferase reporter, 20 h; Potency, µM (top dose mostly 53.6 µM), for inactives: at the top dose activity change, negative = inhibition, hits mostly inhibitors; 310,000 tested, 5.4% active; AID 2551, 2010; further: on the % scale 0 is the no-effect control and ±100 the full control effect; nearly all actives have a fitted effect of over 60% in size
Target sequence (P51450 whole entry, looked up, the tested form may be a part): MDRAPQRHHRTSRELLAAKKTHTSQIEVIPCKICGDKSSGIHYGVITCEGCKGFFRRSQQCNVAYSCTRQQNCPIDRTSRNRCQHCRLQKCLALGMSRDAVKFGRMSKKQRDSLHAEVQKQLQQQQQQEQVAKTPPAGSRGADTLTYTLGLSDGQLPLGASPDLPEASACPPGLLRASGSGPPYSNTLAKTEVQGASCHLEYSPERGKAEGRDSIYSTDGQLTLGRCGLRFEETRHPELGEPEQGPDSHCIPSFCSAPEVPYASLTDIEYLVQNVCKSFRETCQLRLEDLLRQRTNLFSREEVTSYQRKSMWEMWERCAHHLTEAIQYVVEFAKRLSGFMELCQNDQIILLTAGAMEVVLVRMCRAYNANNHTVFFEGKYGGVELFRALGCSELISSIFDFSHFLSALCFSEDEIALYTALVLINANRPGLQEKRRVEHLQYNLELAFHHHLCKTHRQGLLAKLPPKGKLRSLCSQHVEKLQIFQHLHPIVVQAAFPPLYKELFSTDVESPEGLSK
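Compounds are pin-transferred onto Drosophila Schneider cells expressing a copper-inducible Gal4–ROR gamma transactivation domain fusion. After 1 hr, copper sulfate is added to 700 uM final; luciferase is read 20 hr later.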
Sfp inh: qHTS Assay for Inhibitors of Bacillus subtilis Sfp phosphopantetheinyl transferase (PPTase); 4'-phosphopantetheinyl transferase ffp (Bacillus subtilis), Q9F4F7; Biochemical Sfp PPTase activity, qHTS; Potency, µM, for inactives: largest response in the series, negative = inhibition, hits mostly inhibitors; 310,000 tested, 3.5% active; AID 1490, 2009;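 further: the enzyme is Sfp with the accession as filed and its product quenches rhodamine fluorescence; 0% = enzyme reaction without inhibitor and -100% = no enzyme wells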
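After 15 min at room temperature with compound, 15 nM Sfp received 5 uM rhodamine-CoA plus 12.5 uM BHQ-2-ybbR (50 mM Hepes pH 7.6, 10 mM MgCl2). Rate came from the fluorescence difference over 30 min, ex 525/em 598 nm.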
Epigenetic reg: Quantitative High-Throughput Screen for Regulators of Epigenetic Control. 280,000 tested, 0.2% active. Potency, µM (titrated, usually from 53.9 µM), without a hit: at the highest dose GFP activation, usual class: activators. murine LDR cells, GFP reporter derepression, 30 h; further: % of control where 0% means no effect; nearly all actives have a fitted effect of over 60% in size
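Derepression of a silenced CMV-GFP reporter in murine LDR cells is scored by enumerating GFP-positive cells with a laser-scanning microplate cytometer after 30 hours of treatment at 37 C.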
ClpP mod: qHTS Assay for Activators of ClpP; ATP-dependent Clp protease proteolytic subunit (Bacillus subtilis (strain 168)), P80244; purified B. subtilis ClpP, FRET peptide cleavage, 20 min; Potency, µM (highest dose often 57.5 µM), inactives show at the top dose activity change, negative = active; 340,000 tested, 1.9% active; AID 651965, 2013; active means well fitted falling curve with a large enough effect; inconclusive means small, poorly fitted or top-dose-only effect; inactive means no such curve, though single readings can be large or run the other way; further: the source files actives as falling curves though it sought activators and does not explain the sign; nearly all actives have a fitted effect of over 65% in size
Target sequence (P80244 whole entry, looked up): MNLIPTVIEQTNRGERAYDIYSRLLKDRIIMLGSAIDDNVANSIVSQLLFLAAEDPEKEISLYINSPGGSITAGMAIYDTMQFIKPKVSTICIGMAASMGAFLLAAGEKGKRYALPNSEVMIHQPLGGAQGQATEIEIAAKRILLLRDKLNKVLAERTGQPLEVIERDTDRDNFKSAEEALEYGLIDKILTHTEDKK
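Purified B. subtilis ClpP, 10 microg/mL final in Tris/HCl pH8 with KCl, BSA, glycerol and Tween-20, cleaved an Abz/nitrotyrosine-quenched decapeptide. Fluorescence (ex 320, em 430) was read at 0 and 20 min at room temperature. Delta was normalized to 5.8 microM ADEP and DMSO/no-enzyme controls.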
Gal4-VP16 FLuc: VP16 counterscreen qHTS for inhibitors of ROR gamma transcriptional activity; Drosophila S2 Gal4-VP16 UAS-luciferase, luminescence, 20 h; 310,000 tested, 3.5% active; Potency, µM (titrated, usually from 53.6 µM), without a hit: at the highest dose activity, negative = inhibition, most hits filed as inhibitors;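 further: Gal4-VP16 expression switched on by copper sulfate through the metallothionein promoter; on the % scale 0 is the no-effect control and ±100 the full control effect; nearly all actives have a fitted effect of over 50% in size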
PINK1 expr mod: A Quantitative High throughput Screen to Identify Chemical Modulators of PINK1 Expression | PINK1 immunofluorescence, high-content cytometry, 24 h | Potency, µM (titrated, usually from 76.6 µM), for inactives: at the highest dose activation (PINK1 increase), actives largely listed as activators | 410,000 tested, 0.2% active; active means well fitted activation curve with a large enough effect; inconclusive means small, poorly fitted or top-dose-only effect; cell line not stated here; further: % of control where 0% means no effect; nearly all actives have a fitted effect of over 65% in size
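PINK1 protein level read as immunofluorescence by microplate cytometer in a fixed, stained stable cell line after 24 h exposure to five compound concentrations, with CCCP as control.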
Active calls of the source: *; ? = inconclusive; . = no result given; ! = not active in a repeat; [ ] = another dose, or the depositor's remark. Compounds with a hit are over-represented: about 8.1% of the library has one in this group of screens. Unless noted, the call rests on the fitted dose curve; in most records, active means well fitted curve in the direction sought with a large enough effect; inconclusive means small, poorly fitted or top-dose-only effect, or another doubt; inactive means no such curve, though single readings can be large; an effect the other way counts as inactive or inconclusive. Potency means the concentration at half of the fitted maximal effect.

SMILES	RORg inh	Sfp inh	Epigenetic reg	ClpP mod	Gal4-VP16 FLuc	PINK1 expr mod
O=C1C2=C(S[C@@H]3O[C@H](CO)[C@@H](O)[C@H](O)[C@H]3O2)C(=O)c2ccccc21	-33%	?	1%	.	-15%	.
COc1cccc(NC(=O)Cn2c(=O)n(-c3ccccc3)c(=O)c3ccc(C(=O)NCc4ccc5c(c4)OCO5)cc32)c1	.	.	2%	0%	.	-5%
C/C(=N\NC(=O)c1n[nH]c2c1CCC2)c1ccco1	8.9µM*	11%	3%	.	13µM*	-1%
C=CCn1c(-c2c(C)nc3cc(C)ccn23)n[nH]c1=S	?	1.8µM*	0%	-28%	?	4%
COCOc1c2c(c(OCOC)c3c(OCOC)cccc13)/C(=N/N[S+](=O)([O-])c1ccc(C)cc1)C1=C2CCCC1	-13%	4%	-1%	.	1%	.
COc1ccc(-n2cc(-c3ccc(Br)cc3)[nH]c2=S)cc1	1.8µM*	-1%	-1%	.	-14%	3%
COC(=O)c1cc(NC(=O)c2cccc(C(F)(F)F)c2)c(=O)oc1C/C=N/OCc1cccc(Cl)c1Cl	16%	0%	2%	-2%	-5%	22µM*
CCOC(=O)CCc1c(C)c2ccc(OCC)c(C)c2oc1=O	7%	11%	-3%	32µM*	1%	-3%[38.3 µM]
COc1ccccc1CC(=O)Nc1ccc2nc(Nc3cccc(C(F)(F)F)c3)cc(C)c2c1	.	.	-1%	4%	.	1%
O=C(NC(=S)Nc1ccccc1N1CCOCC1)c1ccc([N+](=O)[O-])cc1	8.9µM*	8%	2%	0%	?	5%
COC(=O)c1sccc1NC(=S)Nc1cc(OC)ccc1OC	11µM*	?	10%	.	?	0%
CCN(CC)C(=O)c1sc2nc(-c3cccs3)cc(-c3ccc(Cl)cc3)c2c1N	-28%	79µM*	-2%	?	3%	0%
CCN(CC)C(=O)c1cc(C(C)(C)C)c(O)c(C(C)(C)C)c1	10µM*	17%	2%	0%	-3%	7%
CCN(CC(=O)Nc1cc(Cl)ccc1OC)CC(=O)NC1CCS(=O)(=O)C1 (stereo not drawn)	6%	79µM*	-1%	-1%	0%	1%
CCCC[C@H](CC)CN=C(N)NC(N)=NCCCCCCN=C(N)NC(N)=NC[C@@H](CC)CCCC	?	8.9µM*	1%[16.9 µM]	.	-24%[17 µM]	.
Cc1cccc(Cn2c(=O)n(-c3ccc(Cl)c(Cl)c3)c(=O)c3c(C)c(C)sc32)c1	.	.	2%	2%	.	0%
CCOC(=O)c1ccc(NC(=O)c2c(NCc3cc(OC)ccc3OC)sc3c2CCC3)cc1	.	.	-1%	-5%	.	2%
CCc1ccccc1O	35%	.	.	.	7%	.
Cc1cccnc1NC(=S)Nc1ccc(F)cc1F	6.3µM*	18µM*	5%	.	?	1%
FC(F)(F)c1cccc(-n2cc(-c3ccccc3)[nH]c2=S)c1	2.8µM*	12%	.	-2%	?	1%
Cn1c(-c2cnn(-c3ccccc3)c2-n2cccc2)n[nH]c1=S	?	10%	2%	-1%	-15%	0%
Cc1oc(C(=O)O)cc1CSCc1cc(C(=O)O)c(C)o1	-12%[0.365 µM]	20µM*	0%	-7%	.	-1%
CN(C)C(=O)c1ccc(-c2cc(-n3ccnc3)ncn2)cc1	-34%	-26%	.	.	-7%	-1%
S=C(Nc1ccc(Cl)c(Cl)c1)NC1CCCCC1	2.5µM*	11%	-1%	-3%	5.6µM*	?
Cc1ccc(OCCn2cc(C(=S)N3CCCC3)c3ccccc32)cc1C	6.3µM*	21%	-1%	-2%	-2%[0.365 µM]	1%
SMILES	RORg inh	Sfp inh	Epigenetic reg	ClpP mod	Gal4-VP16 FLuc	PINK1 expr mod
Cc1ccc(CNC(=O)[C@@H]2C[C@H]2[C@@H](NP(=O)(c2ccccc2)c2ccccc2)c2ccccc2)o1	22%	50µM*	-1%	.	-8%	.
O=C(NCc1ccc(F)cc1)c1cnc(N2CCOCC2)c2ccccc12	.	.	1%	-9%	.	1%
COc1ccc2nc(NC(=O)c3ccc(F)cc3)sc2c1	11µM*	20%	.	.	-6%	11%
Cc1ncc2c(c1CNC(=O)c1cncs1)CCN(C(=O)c1ccc(C(F)(F)F)cc1)C2	.	.	.	.	.	0%
O=C(Cn1cc(S(=O)(=O)Cc2ccccc2F)c2ccccc21)NCc1ccccc1Cl	.	.	-1%	1%	.	2%
CCC(C)NC(=O)CCC(=O)N1Cc2ccccc2Oc2ncccc21 (stereo not drawn)	.	.	-1%	1%	.	1%
CCC(C)n1c(=O)c2sccc2n2c(CCCC(=O)N3CCN(c4ccccc4)CC3)nnc12 (stereo not drawn)	.	.	1%	0%	.	1%
C/C(CCN1CCCc2nc(C)c(C)cc21)=N\O[C@@H](C)c1cn([C@@H]2COC[C@@H]2O)nn1	10%[10 µM]	-4%	1%[10.1 µM]	.	1%[10 µM]	.
COc1ccc(C/C(C)=N/Nc2nc(C)cc(=O)[nH]2)cc1	?	50µM*	-1%	0%	-18%	0%
CC(Nc1nc(-c2ccc(F)cc2)cs1)c1nc2cc(Cl)c(Cl)cc2n1CCCO (stereo not drawn)	.	.	.	1%	.	4%
CCOC(=O)C1=C(CSc2nc3c(cc2C#N)CN(C)CC3)OC(N)=C(C#N)C1c1ccc(F)cc1 (stereo not drawn)	15%	56µM*	0%	-1%	-9%	-2%
CCC(C)(C)C(=O)Nc1nnc(CCc2ccccc2)s1	?	-5%	.	1%	?	4%
CC(C)COc1ccc(-c2cc(C(=O)NN)[nH]n2)cc1	13µM*	10%	-1%	0%	?	3%
Oc1ccc(-c2nc3ccccc3s2)cc1	?	17%	1%	5%	?	0%
Cc1nnc(SCCN2CCOCC2)c2nn(-c3ccccc3F)c(C)c12	-13%	?	2%	14µM*	25%	1%
NC(=S)N/N=C1\CC(c2ccc3c(c2)OCCO3)Oc2ccc(F)cc21 (stereo not drawn)	6.3µM*	8%	7%	.	6.3µM*	0%
CCCCC(=O)NC(=S)Nc1cccc(Cl)c1N1CCCCC1	1.6µM*	10%	0%	-1%	5µM*	?
NNC(=S)NCCc1ccccc1	3.5µM*	8%	7%	-1%	10µM*	1%
O=C(N/N=C/c1ccc(OC(=O)c2ccccc2)c([N+](=O)[O-])c1)c1ccc(O)cc1	8.9µM*	-2%	0%	-2%	?	-3%
COc1cc2[nH]c(=O)n(CCCCCC(=O)N3CCN(c4ccc(Cl)cc4)CC3)c(=O)c2cc1OC	.	.	?	-22%	.	2%
Cc1cccc(NC(=O)CSc2nnc3scc(-c4ccccc4)n23)c1	.	.	-1%	2%	.	3%
Cc1ccnc(NC(c2cccnc2)c2ccc3cccnc3c2O)c1 (stereo not drawn)	3.2µM*	?	33%	.	?	-1%
CNc1ccc(Cl)cc1C(N)=O	21%	3%	0%	.	-6%	2%
O=C(Nc1nc2ccccc2n1CCN1CCCC1)C1CCCCC1	7.1µM*	20%	1%	0%	10µM*	1%
CCC(=O)Nc1c2c(nn1-c1ccc(C)cc1C)CSC2	2%	?	0%	2%	-1%	-1%[38.3 µM]

Assay outcomes from PubChem.
